Test results taken from PubChem BioAssay AID588683 (Broad Institute, 2011).
Entries with a potency or affinity are not part of this list. The source made the active and inactive calls. How the calls were made is not given here.

The compounds below were run against Kelch-like ECH-associated protein 1 (Homo sapiens) + Nuclear factor erythroid 2-related factor 2 (Homo sapiens) (UniProt Q14145+Q16236) (assay: Keap1-Nrf2 protein-protein interaction inhibitors, dose response, biochemical, fluorescence polarization, cherry-picked samples (AID 588683;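 further: Kelch domain of Keap1 binding a fluorescein-labelled 9mer Nrf2 peptide; more negative means stronger inhibition of peptide binding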)). Conditions: Keap1/Nrf2 peptide fluorescence polarization, plate reader; series mostly up to 26 µM; activity change, negative = inhibition: at the top concentration.
Kelch-like ECH-associated protein 1 (Homo sapiens) + Nuclear factor erythroid 2-related factor 2 (Homo sapiens), sequence (Q14145 whole entry, looked up, the tested form may be a part): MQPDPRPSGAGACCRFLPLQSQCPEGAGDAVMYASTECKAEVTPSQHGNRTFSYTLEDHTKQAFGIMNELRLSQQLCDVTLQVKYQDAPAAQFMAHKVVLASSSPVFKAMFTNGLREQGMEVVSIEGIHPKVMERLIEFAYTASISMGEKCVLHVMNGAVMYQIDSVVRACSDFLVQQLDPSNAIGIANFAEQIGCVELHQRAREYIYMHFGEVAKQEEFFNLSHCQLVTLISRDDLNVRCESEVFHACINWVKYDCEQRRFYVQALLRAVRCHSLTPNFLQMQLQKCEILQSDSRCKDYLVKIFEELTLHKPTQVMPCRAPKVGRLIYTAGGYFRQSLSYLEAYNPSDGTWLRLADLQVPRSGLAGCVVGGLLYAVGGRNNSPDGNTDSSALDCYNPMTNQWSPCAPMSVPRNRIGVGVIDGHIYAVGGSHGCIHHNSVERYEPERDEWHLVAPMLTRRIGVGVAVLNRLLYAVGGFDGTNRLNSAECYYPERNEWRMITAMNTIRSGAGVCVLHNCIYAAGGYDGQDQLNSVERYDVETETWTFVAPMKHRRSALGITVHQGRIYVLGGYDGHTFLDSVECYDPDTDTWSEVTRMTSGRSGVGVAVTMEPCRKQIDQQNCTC
Kelch-like ECH-associated protein 1 (Homo sapiens) + Nuclear factor erythroid 2-related factor 2 (Homo sapiens), sequence (Q16236 whole entry, looked up, the tested form may be a part): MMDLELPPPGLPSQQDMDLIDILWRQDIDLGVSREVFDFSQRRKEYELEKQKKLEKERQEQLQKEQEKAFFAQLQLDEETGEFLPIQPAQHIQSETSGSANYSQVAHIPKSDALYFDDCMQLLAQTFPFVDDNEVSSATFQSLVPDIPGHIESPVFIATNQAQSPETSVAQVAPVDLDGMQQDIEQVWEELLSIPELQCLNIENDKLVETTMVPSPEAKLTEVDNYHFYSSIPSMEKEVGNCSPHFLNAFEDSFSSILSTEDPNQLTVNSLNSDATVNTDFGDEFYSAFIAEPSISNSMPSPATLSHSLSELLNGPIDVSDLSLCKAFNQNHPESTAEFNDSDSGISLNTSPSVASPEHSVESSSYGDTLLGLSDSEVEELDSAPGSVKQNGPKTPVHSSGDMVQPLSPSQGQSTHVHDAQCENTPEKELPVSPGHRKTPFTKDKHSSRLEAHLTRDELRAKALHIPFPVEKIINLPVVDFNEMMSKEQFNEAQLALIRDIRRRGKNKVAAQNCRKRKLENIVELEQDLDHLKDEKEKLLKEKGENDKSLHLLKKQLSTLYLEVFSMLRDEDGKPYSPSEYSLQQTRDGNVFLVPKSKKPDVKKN

Activity change, negative = inhibition, inactive:
CCCCCSc1nnc2c(n1)OC(C)N(C(C)=O)c1ccccc1-2 (stereo not drawn) 0.854%
NC(=O)COc1ccc(NC(=O)CC23CC4CC(CC(C4)C2)C3)cc1 7.9%
S=C1SCN(CC2CC2)CN1CC1CC1 -13.5%
CC(=O)Nc1ccc(NS(=O)(=O)c2ccc3c(c2)oc(=O)n3C)cc1 -3.36%
O=C1NC(=O)/C(=C/c2ccccc2Cl)N1 -4.79%
C=CCn1c(=O)/c(=C/c2ccsc2)s/c1=C(\C#N)C(=O)NCCN1CCOCC1 -7.84%
CC(C)(C)c1cc[n+](-c2[nH]c(=O)sc2/C=N/NC([S-])=Nc2ccccc2)cc1 -18.6%
O=C(NNC(=O)c1ccc(Br)o1)c1csc(N2CCOCC2)n1 -2.33%
COc1ccc(NC(=O)Cc2ccsc2)cc1S(=O)(=O)N1CCOCC1 -11.7%
COC(=O)c1cc(N2CCN(C)CC2)nc2ccccc12 -11.7%
O=[N+]([O-])c1ccc(S(=O)(=O)c2ccccc2)nc1 -12.1%
C/C(=N/Nc1ccccc1C(=O)O)c1cccs1 -6.44%
COC(=O)c1cc(C)nc2c1c(C)nn2-c1ccccc1 -5.13%
O=c1[nH]c(/C=C/c2cccc3ccccc23)nc2ccccc12 11.9%
Cc1ccc(C(=O)N/C(=C\c2ccc(-c3ccccc3[N+](=O)[O-])o2)C(=O)NCCCN(C)C)cc1 -4.73%
CN1/C(=C\C=C(/C#N)C(=O)Nc2ccc(Cl)cc2)C(C)(C)c2ccccc21 19.3%
Cn1nc(C(=O)NNC(=O)Cc2ccc(S(=O)(=O)N3CCOCC3)s2)c2ccccc2c1=O 0.832%
O=C(CSC1=NNC(c2ccccn2)S1)Nc1cccc(Cl)c1 (stereo not drawn) -5.02%
COc1ccc(Nc2nc3ccccc3nc2-n2nc(C)cc2C)cc1 -0.148%
CCCc1nc2oc3cc(OC)ccc3c(=O)c2c(=O)n1Cc1ccco1 -1.14%
O=C(Nn1cnnc1)c1ccc(Cl)c(Cl)c1 4.89%
O=C(NNS(=O)(=O)c1ccc(F)cc1)c1ccc(O)cc1 -13.2%
CC(=O)c1ccc2c(c1)C1C=CCC1C(C(=O)O)N2 (stereo not drawn) -4.16%
CCCCCC(=O)N1CCCC1 -2.92%
O=C(CCCCl)NC(=S)Nc1ccc(N2CCOCC2)cc1 -3.9%
CC1(C)CC(=O)C2=C(C1)OC(N)=C(C#N)C2c1ccccc1[N+](=O)[O-] (stereo not drawn) -23.5%
Cc1ccc(S(=O)(=O)NCC(=O)OCC(=O)Nc2ccc3c(c2)OCCO3)cc1 -2.89%
Cc1nnsc1C(=O)N1CCN(c2ccc(F)cc2)CC1 -13.3%
CC(C)(C)c1ccccc1NC(=O)NC1CCN(Cc2c(F)cccc2Cl)CC1 -6.22%
CCCC1C2CN(C(C)C)CC=C2C(C#N)=C(N)C1(C#N)C#N (stereo not drawn) 24.3%
CC(C)C(C(=O)O)N1C(=O)/C(=C/C=C/c2ccco2)SC1=S (stereo not drawn) 5.72%
Oc1ccc2c(c1)OCC1(O)Cc3cc(O)c(O)cc3C21 (stereo not drawn) -8.58%
COC(=O)c1cccc(NC(=O)NC(=O)c2ccc(Cl)cc2)c1 -10%
O=C(Nc1ccccn1)C1CCN(S(=O)(=O)c2ccc3c(c2)OCCO3)CC1 -4.65%
COc1ccc(C=Nc2cccnc2N)cc1 -5.56%
O=C1c2cccc3c(N4CCCCC4)ccc(c23)C(=O)N1c1ccccc1O 72.2%
O=C(CCN1C(=O)/C(=C/c2ccco2)SC1=S)Nc1ccc(O)cc1C(=O)O 4.28%
CCCC(=O)Nc1ccc(C(=O)NCCCn2ccnc2)cc1 9.53%
